This note sets out measurements from ChEMBL document CHEMBL3433997, “St. Jude Leishmania screening dataset” (2016).

Solute carrier family 2, facilitated glucose transporter member 1 (Homo sapiens), sequence (P11166 whole entry): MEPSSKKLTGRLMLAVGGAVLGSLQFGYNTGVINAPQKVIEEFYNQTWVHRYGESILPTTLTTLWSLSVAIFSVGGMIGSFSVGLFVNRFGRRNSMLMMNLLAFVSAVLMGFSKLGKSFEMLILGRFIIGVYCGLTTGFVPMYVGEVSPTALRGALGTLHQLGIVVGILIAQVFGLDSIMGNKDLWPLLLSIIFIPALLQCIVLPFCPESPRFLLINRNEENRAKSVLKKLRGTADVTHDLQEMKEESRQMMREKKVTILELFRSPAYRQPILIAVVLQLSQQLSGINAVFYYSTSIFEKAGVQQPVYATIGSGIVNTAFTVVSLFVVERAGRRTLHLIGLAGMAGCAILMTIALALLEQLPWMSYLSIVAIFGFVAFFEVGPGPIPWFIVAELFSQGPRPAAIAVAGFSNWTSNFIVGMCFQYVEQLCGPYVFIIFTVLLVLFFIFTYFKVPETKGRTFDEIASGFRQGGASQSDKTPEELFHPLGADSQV

This assay concerns the target Solute carrier family 2, facilitated glucose transporter member 1 (Homo sapiens) (UniProt P11166). Description: ST_JUDE_LEISH: Cytotoxicity at 2uM final concentration against transgenic Leishmania Mexicana promastigotes LmGLUT1 that are glucose transport deficient and complemented with the human glucose transporter GLUT1. Activity is measured by DNA content using SYBR green in vitro. It is filed as functional.
As a reminder, the inhibition is the relative decrease from the control value, in per cent. Regarding `COc1cc(CCCON2C(=N)N=C(N)NC2(C)C)cc(OC)c1OC`, the inhibition came to 1.04%.

For the compound `CCCCCCCCNCC(O)c1cc(-c2ccc(Cl)cc2)nc2cc(C)ccc12` (stereo not given), the inhibition was 3.01%.

Consider `O=C(Nc1nc2ccc(Cl)cc2s1)c1csnn1`, for which the inhibition was -1.77%.

Turning to `COc1ccc(CN2CCC(NCc3cccc(C(F)(F)F)c3)CC2)cc1`, the inhibition worked out at 13.2%.

For `CCC(CC)(Cc1ccccc1)NC(=O)[C@H](CC1CCCCC1)Nc1ccc(C#N)c2ccccc12`, the inhibition was -1.5%.

`c1ccc2[nH]c(-c3ccc(-c4ccc(CN5CCCCC5)cc4)cc3)nc2c1`: the inhibition turned out to be 18.2%.

For the compound `CN(CCNCc1ccc(-c2cccc(-c3nc4ccccc4[nH]3)c2)cc1)S(C)(=O)=O`, the inhibition stood at 0.68%.

Regarding `COc1cc(Nc2ccnc3cc(-c4nccs4)ccc23)ccc1OCCCc1nc2ccccc2[nH]1`, the inhibition is 3.6%.

For `O=C(/C=C/c1ccc(Cl)c(Cl)c1)NC1CCC(CN2CCC(c3c[nH]c4ccncc34)CC2)CC1` (stereo not given), the inhibition turned out to be 0.22%.

On to `CC(C)CCNC(=N)Nc1ccc(OCCCOc2ccc(NC(=N)NCCC(C)C)cc2)cc1`, for which the inhibition was determined as 0.62%.

Consider `c1cncc(-c2cc(N3CCCCC3)nc(-c3ccncc3)n2)c1`, for which the inhibition came to 8.22%.

Take `CN1CCC(N2CCN(Cc3ccc(-c4cccc(-c5nc6ccccc6[nH]5)c4)cc3)CC2)CC1`: the inhibition turned out to be 0.9%.

Regarding `CCc1cccc(-n2c(=O)c3cccnc3n2CC(=O)NC2CCCC2)c1`, the inhibition worked out at 3.43%.

For the compound `COc1cccc(Nc2nc(C)cc(NC3CCN(Cc4ccccc4)CC3)n2)c1`, the inhibition turned out to be 5.81%.

With `CN(C)CCNCc1cccc(-c2ccc3c(Nc4ccc(Oc5ccccn5)cc4)ccnc3c2)c1`, the inhibition was determined as 0.48%.

As for `Cc1cc(SC(C)(C)C)cc2c(Cl)c(C(N)=O)cnc12`, the inhibition was determined as 89%.

As for `O=C(N[C@@H](Cc1ccccc1)C(=O)NC1CCCCCC1)c1ccc(O)c(-c2ccc(Cl)c(Cl)c2)c1`, the inhibition was 3.99%.

In the case of `CCN(CC)CCCC(C)N/C(=N\c1ccccc1Br)Nc1ccc(C#N)cc1O` (stereo not given), the inhibition was determined as 1.03%.

Regarding `CCCNCc1ccc(-c2ccc(CN(CCOC)C(=O)[C@H]3CCCO3)cc2)nc1`, the inhibition was 4.56%.

`Nc1nc(N)c2cc(Cc3ccc([N+](=O)[O-])cc3)cnc2n1`: the inhibition was -2.65%.

Regarding `CN(C)CCC1CCN(CCS(=O)(=O)c2cccc(Nc3ncc(-c4cccc(F)c4)cn3)c2)CC1`, the inhibition is -2.08%.

Turning to `OC1(c2ccccc2)CCN(Cc2cccc(-c3c[nH]c4nc(NC5CCCC5)ncc34)c2)C1` (stereo not given), the inhibition was found to be 3.82%.

As to `Cc1ccc(CCOCCCCCNCC(O)c2cc(Cl)c(N)c(Cl)c2)cc1` (stereo not given), the inhibition stood at 1.04%.

Turning to `Cc1cc(-c2ccc(CNC3Cc4ccccc4C3)cc2)ccc1S(=O)(=O)NCCN1CCCC1`, the inhibition turned out to be 30.9%.

For `c1ccc(Oc2ccc(Nc3ccnc4cc(-c5ccc(CN6CCOCC6)o5)ccc34)cc2)nc1`, the inhibition was -1.57%.

As to `CN1CCN(Cc2cccc(-c3ccc4c(Nc5ccc(Oc6cccnc6)cc5)ccnc4c3)c2)CC1`, the inhibition is 4.73%.

For the compound `O=C1CSc2ccc(CNC3CCN(CCc4c(Cl)cnc5ccc(Cl)cc45)CC3)nc2N1`, the inhibition is 0.88%.

Turning to `Cc1ccc(C(=O)Nc2cc(S(=O)(=O)N3CCCC3)ccc2OCC(F)(F)F)cc1`, the inhibition is 3.23%.

On to `O=C(Cc1ccccc1)NC1(c2ccccc2)CCN(CCc2c[nH]c3ccc(F)cc23)CC1`, for which the inhibition is -0.99%.

For the compound `O=C(C=Cc1cccs1)N(CCCn1ccnc1)c1nc2ccc(F)cc2s1`, the inhibition amounted to 4.66%.

Consider `COC(=O)c1cc2cccc(NC[C@@H](C)NC[C@H](O)c3cccc(Cl)c3)c2[nH]1`, for which the inhibition was -0.1%.

With `O=C(/C=C/c1ccc(Cl)c(Cl)c1)NCC(CCCN1CCC(c2c[nH]c3ccccc23)CC1)c1ccccc1` (stereo not given), the inhibition stood at 3.06%.

For `COc1nc2c(CCN3CC[C@H](NCc4ccc5c(c4)NC(=O)CO5)[C@H](O)C3)c(Cl)cnc2cc1F`, the inhibition is 6.64%.

`Cc1noc(NC(=O)c2sc3ccccc3c2O)c1C`: the inhibition was 1.04%.

On to `O=S(=O)(c1ccc(Oc2ccccc2)cc1)N(CCC(O)(C(F)(F)F)C(F)(F)F)Cc1cccc(O)c1`, for which the inhibition is -1.44%.

`CCNC(=O)Nc1ccc(-c2cccc(-c3nc4cccc(C)c4[nH]3)c2)cc1`: the inhibition was found to be 5.51%.

On to `Oc1ccc2c(CNCCc3ccccc3)c(O)ccc2c1CNCCc1ccccc1`, for which the inhibition was found to be 8.01%.

Turning to `COc1cccc(Nc2nc(C)cc(NCc3ccc(-c4c(C)noc4C)cc3)n2)c1`, the inhibition is 14.8%.

`c1ccc(CSC2=NNC(c3ccccn3)S2)cc1` (stereo not given): the inhibition was 0.82%.

Consider `COc1ccc2ncc(F)c(CCN3CC(O)C(CNCc4ccccc4)C3)c2n1` (stereo not given), for which the inhibition was found to be 7.65%.
